For 70 compounds, outcome results are on record in PubChem BioAssay AID1722 (National Center for Advancing Translational Sciences (NCATS), 2009).

Out of some 290,000 compounds screened, fewer than 10 were called active. Calls follow the shape of the full dose curve. Not all results are given here.

For this experiment, the target named is Pyruvate kinase (Leishmania mexicana) (UniProt Q27686). Description: qHTS Assay for Activators of Leishmania Mexicana Pyruvate Kinase (LmPK). The note with it: purified LmPK, Kinase-Glo ATP luminescence, 1 h; series mostly up to 57.5 µM. An excerpt: NIH Chemical Genomics Center [NCGC] Malcolm Walkinshaw, Hugh Morgan, Linda Gilmore University of Edinburgh, UK MLPCN Grant: 1 R03 MH085697-01 NCGC Assay Overview: Pyruvate kinase (L. Mexicana) (LmPK) enzyme was supplied as a highly purified (>95% pure) sulphate-free preparation from University of Edinburgh, UK and assayed for its ability to generate ATP from ADP using phosphoenolpyruvate (PEP) as a substrate. ATP generation was detected in a coupled reaction by luciferase-mediated luminescence, an ATP-dependent process. Pyruvate kinase substrates, PEP and ADP, were present in the assay at Km and approximately 10-fold below Km respectively. The enzyme was assayed at an intermediate level of activity to screen for both inhibitors and activators.
Sequence of Pyruvate kinase (Leishmania mexicana) (Q27686 whole entry, looked up): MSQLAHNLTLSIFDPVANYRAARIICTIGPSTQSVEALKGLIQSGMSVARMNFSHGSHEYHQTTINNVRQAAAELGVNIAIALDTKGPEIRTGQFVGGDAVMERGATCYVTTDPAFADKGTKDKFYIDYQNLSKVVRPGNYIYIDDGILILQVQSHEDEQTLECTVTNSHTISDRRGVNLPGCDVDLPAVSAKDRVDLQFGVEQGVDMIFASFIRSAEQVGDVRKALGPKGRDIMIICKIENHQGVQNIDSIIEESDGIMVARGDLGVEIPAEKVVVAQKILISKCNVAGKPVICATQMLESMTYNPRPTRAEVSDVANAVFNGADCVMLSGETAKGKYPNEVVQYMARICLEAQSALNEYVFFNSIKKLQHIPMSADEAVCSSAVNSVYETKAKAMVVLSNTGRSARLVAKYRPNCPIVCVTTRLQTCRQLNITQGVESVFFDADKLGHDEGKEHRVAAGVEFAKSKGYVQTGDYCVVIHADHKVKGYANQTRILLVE
NCGC Assay Protocol Summary: Three uL of enzyme mix (kept on ice) in assay buffer (50 mM Imidazole pH7.2, 50 mM KCl, 7 mM MgCl2, 0.01% Tween 20, 0.05% BSA) containing PEP (0.5 mM final concentration) and LmPK (0.1 nM final concentration) was dispensed into white solid bottom 1,536 well microtiter plates. 23 nL of compound were delivered by a pin tool and 1 uL of ADP mix in assay buffer (r.t; 0.1 mM final ADP concentration) was added. Plates were incubated at room temperature for 1 hour. Two uL of detection mix (Kinase-Glo, Promega; at 4 degree Celsius protected from light) was added and luminescence read by a ViewLux (Perkin Elmer) at 1 second exposure/plate. Data were normalized to the uninhibited and AC100 inhibition (no enzyme). To monitor activation, the first column contained a five-fold concentration of LmPK (0.5 nM).
As to `O=C(/C=C/c1ccccc1)c1ccccc1O`, the compound was called inactive. As for `Cc1nc(-c2ccc(NC(=O)c3cccs3)cc2)cs1`, the entry is “inactive”; as for `CCN(CC)c1ccc2oc(=O)c(C)nc2c1`, “inactive”; as for `S=c1[nH]ccn1-c1ccc(Cl)cc1`, “inactive”.

For the compound `N=c1oc2ccccc2cc1C(=O)N/N=C/c1ccccc1`, the result was inactive.

For the compound `COc1cccc(C(=O)Nc2ccc(N3CCCC3)cc2)c1`, the outcome was inactive. As for `COc1ccc(C(=O)Nc2ccccc2C(=O)N/N=C/c2ccccc2OC)cc1`, the entry is “inactive”; as for `O=C(O)/C=C/C(=O)NNc1ccc([N+](=O)[O-])cc1`, “inactive”. In the case of `Clc1ccc2nc(CSc3ccccc3)cn2c1`, the compound was classed as inactive. For the compound `C/C(=N\NC(=O)OC(C)(C)C)c1ccc[nH]1`, the outcome was inactive. Consider `Cn1c(-c2sc3cc(C(F)(F)F)cnc3c2-c2ccccc2)n[nH]c1=S`, for which the compound was classed as inactive. Turning to `COc1ccc(-c2cn3ccc(C)cc3n2)cc1`, the outcome was inactive. For the compound `Cc1cnc(NC(=O)c2ccccn2)s1`, the compound was classed as inactive.

Consider `S=c1[nH]nc(-c2cc(-c3ccsc3)n[nH]2)n1-c1ccccc1`, for which the result was inactive.

With `COc1ccc(C2=Nc3cc(C)ccc3OC2)cc1`, the call was inactive.

Take `NC(=O)Cc1ccc2sc(-c3ccccc3)nc2c1`: the compound was classed as inactive. As for `CCc1ccc2nc3sc(C(=O)Nc4nnc(CC)s4)c(N)c3cc2c1`, the entry is “inactive”; as for `COc1cccc(C(=O)Nc2ccc(NC(=O)c3ccco3)cn2)c1`, “inactive”; as for `Cc1csc(NC(=O)Nc2ccccc2[N+](=O)[O-])n1`, “inactive”.

Turning to `O=[N+]([O-])c1ccc2nc(-c3ccccn3)[nH]c2c1`, the call was inactive. Under `CCOc1cnc(C(=O)NNC(=O)c2ccccc2Br)o1` stands “inactive”; under `c1ccc(CN=C2Nc3ccccc3CS2)nc1`, “inactive”. `C=CCn1c(-c2ccccc2OCC)n[nH]c1=S`: the result was inactive. As for `COc1ccc(C(=O)Nc2ccccc2C(=O)N/N=C/c2ccc(O)c(OC)c2)cc1`, the entry is “inactive”; as for `CCOc1ccc(C(=O)Nc2cccc(SC)c2)cc1`, “inactive”; as for `O=C(Nc1ccc2c(c1)OCCO2)c1cnccn1`, “inactive”.

As for `C=CCNC(=S)N1CCN(CCN=Cc2c(C)[nH]n(-c3ccc([N+](=O)[O-])cc3)c2=O)CC1`, the result was inactive. Turning to `Cc1ccc(-n2[nH]c(C)c(/C=N/N3C(=O)c4cccc5cccc(c45)C3=O)c2=O)cc1`, the compound was classed as inactive. Under `Cc1ccc(C)c2c1cc(C)c1nnc(SCC(=O)Nc3cccc(C(=O)O)c3)n12` stands “inactive”. As for `Cc1ccc(NCc2n[nH]c(=S)n2-c2ccccc2)cc1Cl`, the entry is “inactive”; as for `COc1cccc(/C=N\NC(=O)C2=NNC(=O)C2C)c1O` (stereo not given), “inactive”; as for `S=c1[nH]nc(-c2cccs2)n1/N=C/c1cccs1`, “inactive”. Under `CSC1=N/C(=C\C=C\c2cccs2)C(=O)S1` stands “inactive”; under `O=C(Nc1ccccc1)c1ccc2c(c1)OCO2`, “inactive”; under `CCc1cc(-c2n[nH]c(=S)n2CC(C)C)cs1`, “inactive”. As for `Cc1[nH]n(-c2ccc([N+](=O)[O-])cc2)c(=O)c1C=NCCN1CCN(C(=O)c2ccccc2F)CC1`, the outcome was inactive. As for `Cc1cc(C(=O)N/N=C/c2ccc(N3CCOCC3)cc2)c(C)o1`, the entry is “inactive”.

In the case of `O=C(Nc1nc2ccccc2s1)c1ccc2c(c1)OCO2`, the outcome was inactive. As for `O=C(Nc1ccccc1)Nc1ccccc1C(=O)NCc1ccco1`, the entry is “inactive”. Under `Cn1cccc1C(=O)Nc1nccs1` stands “inactive”. Take `O=c1c2ccccc2ncn1/N=C/c1ccccc1`: the call was inactive. As to `C=CCn1c(C)cc(C2=NNC(=NCC)SC2)c1C`, the result was inactive. In the case of `c1c2c(cc3sc(N4CCCCC4)nc13)OCCO2`, the compound was called inactive. Under `O=C1/C(=C/c2cccs2)CCc2ccccc21` stands “inactive”; under `Clc1ccc(-c2cc(-c3ccccn3)on2)c(Cl)c1`, “inactive”. As for `O=C1CSC(=S)N1/N=C/c1ccc(O)c([N+](=O)[O-])c1`, the entry is “inactive”; as for `COc1ccc(OC)c(-n2c(-c3ccn[nH]3)n[nH]c2=S)c1`, “inactive”; as for `CCn1c(CSCc2c(Cl)cccc2Cl)n[nH]c1=S`, “inactive”.

For the compound `O=C(/C=C/c1ccc2c(c1)OCCO2)c1ccc(O)cc1`, the compound was classed as inactive. As to `Cc1ccc(F)c(NC(=O)CCc2ccccc2)c1`, the outcome was inactive. As for `COc1ccc(C(=O)/C=C/Nc2ccccn2)cc1`, the entry is “inactive”; as for `Cn1cc([N+](=O)[O-])c(C(=O)Nc2ccc3c(c2)OCCO3)n1`, “inactive”; as for `c1ccc2[nH]c(-c3nc4ccccc4[nH]3)nc2c1`, “inactive”. Under `CC(=O)Oc1ccccc1C(=O)Nc1ncc([N+](=O)[O-])s1` stands “inactive”; under `O=C(c1ccc(F)cc1)n1c(=S)nc2ccccn21`, “inactive”. Under `C/C(=N\NC(=O)CC(C)C)c1c(C(F)(F)F)[nH]n(-c2nc3ccccc3s2)c1=O` stands “inactive”. For `c1ccc(-c2noc(-c3cccs3)n2)nc1`, the result was inactive.

For the compound `Cc1ccc(-c2nc3ccccc3[nH]2)cc1N`, the compound was called inactive. Under `CCCCC(CC(C)O)c1n[nH]c(=S)n1-c1ccccc1` (stereo not given) stands “inactive”.

`COc1ccc(C(=O)Nc2ccc(F)cc2F)cc1`: the compound was called inactive. Under `Nc1ncc(-c2cc3ccccc3oc2=O)s1` stands “inactive”; under `CN(C)CCCSc1ccccc1NC(=O)/C=C/c1ccccc1`, “inactive”; under `COc1ccccc1-n1c(-c2cc(-c3ccco3)[nH]n2)n[nH]c1=S`, “inactive”. As to `COCn1c(COc2ccccc2)nc2ccccc21`, the outcome was inactive.

Regarding `N/C(=N\OC(=O)CCC1CCCCC1)c1ccccn1`, the outcome was inactive. As for `CCCc1cc(-c2n[nH]c(=S)n2Cc2ccccc2)cs1`, the entry is “inactive”. For `O=C(OC1CCOC1=O)c1ccc(-c2nc3ccccc3s2)s1` (stereo not given), the compound was called inactive. Regarding `COc1cccc(C(=O)c2cc3ccc(O)cc3oc2=O)c1`, the outcome was inactive. Under `COc1cccc(-c2nc3cc(C)ccc3o2)c1` stands “inactive”; under `C=CCn1c(-c2ccc3[nH]c(C)c(C)c3c2)n[nH]c1=S`, “inactive”.
